# Laboratory results taken from PubChem BioAssay AID1159580 (chemical genetic matrix, 2015).
# Among all 5,500 compounds or so, about 2,000 (36%) were called active. About 18% were inconclusive and are not listed. This is one part of the list. Values without a mark were called inactive. Cut-off read from the data, not from the text of the source: active = normalized growth mostly below about 0.91 (no sharp cut-off); inconclusive = no clear call, values can overlap the other calls; inactive = mostly above about 0.92.
# Assay: chemical genetic growth profiling, strain panel (AID 1159580);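 note: tested at 20 µM; growth read once vehicle control cultures reached saturation at 30 °C; 1 = growth at the plate median or of vehicle wells; lower values mean less growth of the strain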
# Conditions: growth OD
# [1] = S. cerevisiae deletion strains, locus YCL061C, strain MRC1, stronger effect = lower value
# [2] = S. cerevisiae deletion strains, locus YHR030C, strain SLT2, stronger effect = lower value
# [3] = S. cerevisiae deletion strains, locus YJL187C, strain SWE1, stronger effect = lower value
structure (smiles),measurement,setting,value
O=C(O)CCCN1C(=O)c2cccc3cccc(c23)C1=O,normalized growth,"S. cerevisiae deletion strains, locus YAL021C, strain ccr4, stronger effect = lower value",0.983
same,normalized growth,"S. cerevisiae deletion strains, locus YAL026C, strain drs2, stronger effect = lower value",1.02
same,normalized growth,"S. cerevisiae deletion strains, locus YAL030W, strain snc1, stronger effect = lower value",1.01
same,normalized growth,"S. cerevisiae deletion strains, locus YBL061C, strain skt5, stronger effect = lower value",1.01
same,normalized growth,"S. cerevisiae deletion strains, locus YBR009C, strain hhf1, stronger effect = lower value",1.02
same,normalized growth,"S. cerevisiae deletion strains, locus YBR023C, strain chs3, stronger effect = lower value",1.01
same,normalized growth,"S. cerevisiae deletion strains, locus YBR171W, strain sec66, stronger effect = lower value",1.01
same,normalized growth,"S. cerevisiae deletion strains, locus YBR231C, strain swc5, stronger effect = lower value",1.01
same,normalized growth,"S. cerevisiae deletion strains, locus YBR279W, strain paf1, stronger effect = lower value",1.01
same,normalized growth,"S. cerevisiae deletion strains, locus YCL011C, strain gbp2, stronger effect = lower value",1.02
same,normalized growth,"S. cerevisiae deletion strains, locus YCL016C, strain dcc1, stronger effect = lower value",1.02
same,normalized growth,[1],1.02
same,normalized growth,"S. cerevisiae deletion strains, locus YCL069W, strain vba3, stronger effect = lower value",1.02
same,normalized growth,"S. cerevisiae deletion strains, locus YCR088W, strain abp1, stronger effect = lower value",1.02
same,normalized growth,"S. cerevisiae deletion strains, locus YDL005C, strain med2, stronger effect = lower value",1
same,normalized growth,"S. cerevisiae deletion strains, locus YDL040C, strain nat1, stronger effect = lower value",1
same,normalized growth,"S. cerevisiae deletion strains, locus YDR001C, strain nth1, stronger effect = lower value",1.01
same,normalized growth,"S. cerevisiae deletion strains, locus YDR069C, strain doa4, stronger effect = lower value",1.02
same,normalized growth,"S. cerevisiae deletion strains, locus YDR137W, strain rgp1, stronger effect = lower value",1.01
same,normalized growth,"S. cerevisiae deletion strains, locus YDR159W, strain sac3, stronger effect = lower value",1.01
same,normalized growth,"S. cerevisiae deletion strains, locus YDR195W, strain ref2",1.05
same,normalized growth,"S. cerevisiae deletion strains, locus YDR297W, strain sur2, stronger effect = lower value",1.01
same,normalized growth,"S. cerevisiae deletion strains, locus YDR334W, strain swr1, stronger effect = lower value",1.02
same,normalized growth,"S. cerevisiae deletion strains, locus YDR335W, strain msn5, stronger effect = lower value",1.01
same,normalized growth,"S. cerevisiae deletion strains, locus YDR392W, strain spt3, stronger effect = lower value",0.882
same,normalized growth,"S. cerevisiae deletion strains, locus YEL003W, strain gim4, stronger effect = lower value",1.01
same,normalized growth,"S. cerevisiae deletion strains, locus YEL037C, strain rad23, stronger effect = lower value",1.01
same,normalized growth,"S. cerevisiae deletion strains, locus YEL061C, strain CIN8 (second series), stronger effect = lower value",1.01
same,normalized growth,"S. cerevisiae deletion strains, locus YER015W, strain faa2, stronger effect = lower value",1.01
same,normalized growth,"S. cerevisiae deletion strains, locus YER016W, strain bim1, stronger effect = lower value",1.02
same,normalized growth,"S. cerevisiae deletion strains, locus YER111C, strain swi4, stronger effect = lower value",1.01
same,normalized growth,"S. cerevisiae deletion strains, locus YER155C, strain BEM2 (second series), stronger effect = lower value",1
same,normalized growth,"S. cerevisiae deletion strains, locus YFR010W, strain ubp6, stronger effect = lower value",1.01
same,normalized growth,"S. cerevisiae deletion strains, locus YGL167C, strain pmr1, stronger effect = lower value",1.01
same,normalized growth,"S. cerevisiae deletion strains, locus YGL173C, strain kem1, stronger effect = lower value",1.02
same,normalized growth,"S. cerevisiae deletion strains, locus YGL227W, strain vid30, stronger effect = lower value",1.02
same,normalized growth,"S. cerevisiae deletion strains, locus YGL240W, strain doc1, stronger effect = lower value",1
same,normalized growth,"S. cerevisiae deletion strains, locus YGL253W, strain hxk2, stronger effect = lower value",1.02
same,normalized growth,"S. cerevisiae deletion strains, locus YHR013C, strain ard1, stronger effect = lower value",0.97
same,normalized growth,"S. cerevisiae deletion strains, locus YHR027C, strain rpn1, stronger effect = lower value",1.02
same,normalized growth,[2],1
same,normalized growth,"S. cerevisiae deletion strains, locus YHR079C, strain IRE1, stronger effect = lower value",0.998
same,normalized growth,"S. cerevisiae deletion strains, locus YHR142W, strain chs7, stronger effect = lower value",0.991
same,normalized growth,"S. cerevisiae deletion strains, locus YJL092W, strain hpr5, stronger effect = lower value",1.01
same,normalized growth,"S. cerevisiae deletion strains, locus YJL095W, strain BCK1 (second series), stronger effect = lower value",1.01
same,normalized growth,"S. cerevisiae deletion strains, locus YJL095W, strain BCK1, stronger effect = lower value",0.998
same,normalized growth,"S. cerevisiae deletion strains, locus YJL115W, strain asf1, stronger effect = lower value",1.02
same,normalized growth,"S. cerevisiae deletion strains, locus YJL129C, strain trk1, stronger effect = lower value",1.02
same,normalized growth,"S. cerevisiae deletion strains, locus YJL154C, strain vps35, stronger effect = lower value",1.01
same,normalized growth,"S. cerevisiae deletion strains, locus YJL164C, strain tpk1, stronger effect = lower value",0.992
same,normalized growth,"S. cerevisiae deletion strains, locus YJL166W, strain qcr8, stronger effect = lower value",1.01
same,normalized growth,[3],1.01
same,normalized growth,"S. cerevisiae deletion strains, locus YJR066W, strain TOR1, stronger effect = lower value",0.963
same,normalized growth,"S. cerevisiae deletion strains, locus YKL160W, strain elf1, stronger effect = lower value",0.988
same,normalized growth,"S. cerevisiae deletion strains, locus YKR026C, strain gcn3, stronger effect = lower value",1.02
same,normalized growth,"S. cerevisiae deletion strains, locus YKR091W, strain srl3, stronger effect = lower value",1.01
same,normalized growth,"S. cerevisiae deletion strains, locus YLL001W, strain dnm1, stronger effect = lower value",1.03
same,normalized growth,"S. cerevisiae deletion strains, locus YLL026W, stronger effect = lower value",1.01
same,normalized growth,"S. cerevisiae deletion strains, locus YLL041C, strain sdh2, stronger effect = lower value",1.01
same,normalized growth,"S. cerevisiae deletion strains, locus YLR027C, strain aat2, stronger effect = lower value",1.01
same,normalized growth,"S. cerevisiae deletion strains, locus YLR113W, strain HOG1, stronger effect = lower value",1.03
same,normalized growth,"S. cerevisiae deletion strains, locus YLR221C, strain rsa3, stronger effect = lower value",0.996
same,normalized growth,"S. cerevisiae deletion strains, locus YLR258W, strain gsy2, stronger effect = lower value",1.02
same,normalized growth,"S. cerevisiae deletion strains, locus YLR262C, strain YPT6 (second series), stronger effect = lower value",0.983
same,normalized growth,"S. cerevisiae deletion strains, locus YLR320W, strain mms22, stronger effect = lower value",0.986
same,normalized growth,"S. cerevisiae deletion strains, locus YLR342W, strain FKS1, stronger effect = lower value",1.02
same,normalized growth,"S. cerevisiae deletion strains, locus YLR357W, strain rsc2, stronger effect = lower value",1.04
same,normalized growth,"S. cerevisiae deletion strains, locus YLR370C, strain arc18, stronger effect = lower value",1.02
same,normalized growth,"S. cerevisiae deletion strains, locus YLR384C, strain iki3, stronger effect = lower value",1.01
same,normalized growth,"S. cerevisiae deletion strains, locus YML120C, strain ndi1, stronger effect = lower value",1
same,normalized growth,"S. cerevisiae deletion strains, locus YMR058W, strain fet3, stronger effect = lower value",1.02
same,normalized growth,"S. cerevisiae deletion strains, locus YMR125W, strain sto1, stronger effect = lower value",1.03
same,normalized growth,"S. cerevisiae deletion strains, locus YMR129W, stronger effect = lower value",1.02
same,normalized growth,"S. cerevisiae deletion strains, locus YMR205C, strain PFK2, stronger effect = lower value",1.03
same,normalized growth,"S. cerevisiae deletion strains, locus YMR231W, strain pep5, stronger effect = lower value",1.01
same,normalized growth,"S. cerevisiae deletion strains, locus YNL071W, strain lat1, stronger effect = lower value",0.994
same,normalized growth,"S. cerevisiae deletion strains, locus YNL183C, strain NPR1, stronger effect = lower value",0.931
same,normalized growth,"S. cerevisiae deletion strains, locus YNL209W, strain ssb2, stronger effect = lower value",1.01
same,normalized growth,"S. cerevisiae deletion strains, locus YNL248C, strain rpa49, stronger effect = lower value",0.98
same,normalized growth,"S. cerevisiae deletion strains, locus YNL322C, strain KRE1 (second series), stronger effect = lower value",1.02
same,normalized growth,"S. cerevisiae deletion strains, locus YNR049C, strain mso1, stronger effect = lower value",1.01
same,normalized growth,"S. cerevisiae deletion strains, locus YOR001W, strain rrp6, stronger effect = lower value",0.976
same,normalized growth,"S. cerevisiae deletion strains, locus YOR070C, strain gyp1, stronger effect = lower value",1.01
same,normalized growth,"S. cerevisiae deletion strains, locus YOR080W, strain dia2, stronger effect = lower value",1.02
same,normalized growth,"S. cerevisiae deletion strains, locus YOR083W, strain WHI5, stronger effect = lower value",0.995
same,normalized growth,"S. cerevisiae deletion strains, locus YOR106W, strain vam3, stronger effect = lower value",1.01
same,normalized growth,"S. cerevisiae deletion strains, locus YOR231W, strain MKK1, stronger effect = lower value",1.02
same,normalized growth,"S. cerevisiae deletion strains, locus YOR265W, strain rbl2, stronger effect = lower value",1.01
same,normalized growth,"S. cerevisiae deletion strains, locus YOR270C, strain vph1, stronger effect = lower value",0.999
same,normalized growth,"S. cerevisiae deletion strains, locus YOR290C, strain snf2, stronger effect = lower value",1
same,normalized growth,"S. cerevisiae deletion strains, locus YPL051W, strain arl3, stronger effect = lower value",0.982
same,normalized growth,"S. cerevisiae deletion strains, locus YPL078C, strain atp4, stronger effect = lower value",0.997
same,normalized growth,"S. cerevisiae deletion strains, locus YPL106C, strain sse1, stronger effect = lower value",1.01
same,normalized growth,"S. cerevisiae deletion strains, locus YPL240C, strain hsp82, stronger effect = lower value",1.02
same,normalized growth,"S. cerevisiae deletion strains, locus YPL256C, strain CLN2, stronger effect = lower value",1.03
c1ccc2c(c1)-c1cccc3cccc-2c13,normalized growth,"S. cerevisiae deletion strains, locus YAL013W, strain DEP1, stronger effect = lower value",0.897 (active)
same,normalized growth,"S. cerevisiae deletion strains, locus YBR229C, strain ROT2, stronger effect = lower value",0.873 (active)
same,normalized growth,[1],0.876 (active)
same,normalized growth,"S. cerevisiae deletion strains, locus YDL101C, strain DUN1, stronger effect = lower value",0.929
same,normalized growth,"S. cerevisiae deletion strains, locus YDL134C, strain PPH21, stronger effect = lower value",0.873 (active)
same,normalized growth,"S. cerevisiae deletion strains, locus YDR150W, strain NUM1, stronger effect = lower value",0.911
same,normalized growth,"S. cerevisiae deletion strains, locus YEL061C, strain CIN8, stronger effect = lower value",0.787 (active)
same,normalized growth,"S. cerevisiae deletion strains, locus YGR078C, strain PAC10, stronger effect = lower value",0.855 (active)
same,normalized growth,[2],0.34 (active)
same,normalized growth,"S. cerevisiae deletion strains, locus YHR087W, strain rtc3, stronger effect = lower value",0.826 (active)
same,normalized growth,[3],0.939
same,normalized growth,"S. cerevisiae deletion strains, locus YJR043C, strain POL32, stronger effect = lower value",0.929
same,normalized growth,"S. cerevisiae deletion strains, locus YJR075W, strain HOC1, stronger effect = lower value",0.771 (active)
same,normalized growth,"S. cerevisiae deletion strains, locus YKL190W, strain CNB1, stronger effect = lower value",0.767 (active)
same,normalized growth,"S. cerevisiae deletion strains, locus YLR039C, strain RIC1, stronger effect = lower value",0.363 (active)
same,normalized growth,"S. cerevisiae deletion strains, locus YLR058C, strain SHM2 (second series), stronger effect = lower value",0.923 (active)
same,normalized growth,"S. cerevisiae deletion strains, locus YLR085C, strain ARP6, stronger effect = lower value",0.318 (active)
same,normalized growth,"S. cerevisiae deletion strains, locus YLR262C, strain YPT6, stronger effect = lower value",0.313 (active)
same,normalized growth,"S. cerevisiae deletion strains, locus YML094W, strain GIM5, stronger effect = lower value",0.757 (active)
same,normalized growth,"S. cerevisiae deletion strains, locus YMR219W, strain ESC1, stronger effect = lower value",0.949
same,normalized growth,"S. cerevisiae deletion strains, locus YMR263W, strain SAP30, stronger effect = lower value",0.916
same,normalized growth,"S. cerevisiae deletion strains, locus YMR307W, strain GAS1, stronger effect = lower value",0.428 (active)
same,normalized growth,"S. cerevisiae deletion strains, locus YNL153C, strain GIM3, stronger effect = lower value",0.906 (active)
same,normalized growth,"S. cerevisiae deletion strains, locus YNL298W, strain CLA4 (second series), stronger effect = lower value",0.694 (active)
same,normalized growth,"S. cerevisiae deletion strains, locus YNL322C, strain KRE1, stronger effect = lower value",0.932 (active)
same,normalized growth,"S. cerevisiae deletion strains, locus YNR030W, strain Alg12, stronger effect = lower value",0.721 (active)
same,normalized growth,"S. cerevisiae deletion strains, locus YOL006C, strain TOP1, stronger effect = lower value",0.764
same,normalized growth,"S. cerevisiae deletion strains, locus YPL055C, strain LGE1, stronger effect = lower value",0.666 (active)
same,normalized growth,"S. cerevisiae deletion strains, locus YPL241C, strain CIN2, stronger effect = lower value",0.648 (active)
same,normalized growth,"S. cerevisiae deletion strains, locus YPR135W, strain CTF4, stronger effect = lower value",0.483 (active)
same,normalized growth,"S. cerevisiae strains, strain wild type, stronger effect = lower value",0.863 (active)
